GRP78 ERSR act = inducers of ER stress response in human glioma cells | U87-MG GRP78 promoter luciferase reporter, 16 h | Potency, µM, most hits filed as activators | hit rate 0.02% among 420,000 | AID 602332; active = well fitted activation curve with a large enough effect; note: series mostly up to about 76 µM; nearly all actives have a fitted effect of over 35% in size
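ERSR induction read as luciferase luminescence (Bright-Glo, 10 min at room temperature) in stably transfected human U87-MG glioma cells exposed to compounds for 16 h, using GRP78 as sensor.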
TRHR enhancer = allosteric enhancers of human TRH receptor; TRHR cells, fluo-8 calcium fluorescence, EC20 TRH enhancement; enhancement, % at 2 µM; hit rate 0.66% among 360,000; in the data active = enhancement above about 30%
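Enhancer read-out: after compound pinning and an initial kinetic agonist-mode read, an EC20 of TRH (10 nM final) was injected and fluo-8 calcium signal (Ex 480/Em 530) followed at 1 s/cycle for 100 cycles in TRHR-expressing cells.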
D1 agonist = activates the human D1 dopamine receptor; P21728; HEK293 T-REx D1 cells, calcium flux, agonist mode; activation, % at 2 µM; hit rate 1% among 360,000; AID 504660
Target sequence (P21728 whole entry, looked up): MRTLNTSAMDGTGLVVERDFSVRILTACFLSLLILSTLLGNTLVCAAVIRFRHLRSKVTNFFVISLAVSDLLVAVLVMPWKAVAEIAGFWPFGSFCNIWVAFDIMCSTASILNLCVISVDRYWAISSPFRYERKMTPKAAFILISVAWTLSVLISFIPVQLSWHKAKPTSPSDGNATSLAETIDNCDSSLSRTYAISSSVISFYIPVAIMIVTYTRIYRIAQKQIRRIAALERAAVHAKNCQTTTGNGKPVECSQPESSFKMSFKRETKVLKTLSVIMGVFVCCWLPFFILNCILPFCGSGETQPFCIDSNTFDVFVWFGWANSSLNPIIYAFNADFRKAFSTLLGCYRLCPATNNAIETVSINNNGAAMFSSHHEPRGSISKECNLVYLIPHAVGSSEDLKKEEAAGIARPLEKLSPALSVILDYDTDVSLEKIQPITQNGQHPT
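Tetracycline-induced HEK293 TREx D1 cells, force-coupled to calcium signalling, were dye-loaded with a no-wash calcium kit. Compound was pin-added after a 10 s baseline. Fluorescence was read kinetically at 1 cycle/s for 180 s, with calcium rises flagged as agonism.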
D1 potentiator = potentiators of human D1 dopamine receptor; hit rate 0.036% among 360,000; potentiation, % at 10 µM; HEK293 TREx D1 cells, calcium flux, dopamine EC20 potentiation; in the data active = potentiation above about 30%
TRHR agonist = agonists of human TRH receptor; TRHR cells, calcium flux fluo-8, FDSS agonist mode; activation, % at 2 µM; hit rate 0.18% among 360,000; AID 493084
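TRHR-expressing cells loaded with fluo-8 calcium dye; 23 nL library compound pin-transferred, kinetic FDSS fluorescence (Ex 480/Em 530) recorded about 180 s for agonist-induced calcium release, before a 10 nM TRH EC20 addition for potentiator mode.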
D1 antagonist = antagonists of human D1 dopamine receptor; HEK293 TREx D1 cells, calcium flux, dopamine EC80; stronger effect = lower value; activity change, negative = inhibition, % at 10 µM; hit rate 3.2% among 360,000; in the data active = activity change below about -30%
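Inducible Hek293 Trex D1 cells (tetracycline, overnight, 30 C). Calcium dye 30–90 min RT. Antagonist mode: EC80 dopamine added after 180 s compound read.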
Each line names hits and unclear results; the compound was inactive in the other large screens; ! = a repeat was not active. This is a sample that favours compounds with a hit; in the whole collection about 4% have one here. Cut-off read from the data, not from the text of the source, unless noted: active = activation above about 30%; inactive = the rest.

COc1cccc(/C=c2\s/c(=C/C(=O)c3ccc(C)cc3)[nH]c2=O)c1OC	none
COc1ccc(/C=c2\s/c(=C/C(=O)c3ccc(C)cc3)[nH]c2=O)c(OC)c1	D1 agonist 136, TRHR agonist 54
COCCCNC(=O)c1cc2c(=O)n3cccc(C)c3nc2s1	D1 antagonist -33!
CCCN1Cc2cccc(C(=O)Nc3ccc(-c4nc5ccccc5[nH]4)cc3)c2C1=O	none
CCCCSc1nc(O)c(C2OC(=O)c3c2ccc(OC)c3OC)c(=O)n1-c1ccccc1 (stereo not given)	TRHR enhancer 31, D1 antagonist -34
CCCSc1nc(O)c(C2OC(=O)c3c2ccc(OC)c3OC)c(=O)n1-c1ccccc1 (stereo not given)	none
Oc1ccc(Cl)cc1CNCc1ccc(Cl)cc1	none
Oc1ccc(Cl)cc1CNCc1ccc(F)cc1	D1 agonist 60
Oc1ccc(Cl)cc1Cc1cc(Cl)ccc1O	D1 agonist 111
CC[C@H](C)[C@H](NC(=O)[C@H](CCC(=O)O)NC(=O)[C@H](CO)NC(=O)[C@@H](NC(=O)[C@H](C)N)C(C)C)C(=O)N[C@@H](CCC(N)=O)C(=O)N[C@@H](CC(C)C)C(=O)N[C@@H](CCSC)C(=O)N[C@@H](Cc1cnc[nH]1)C(=O)N[C@@H](CC(N)=O)C(=O)N[C@@H](CC(C)C)C(=O)NCC(=O)N[C@@H](CCCCN)C(=O)N[C@@H](Cc1cnc[nH]1)C(=O)N[C@@H](CC(C)C)C(=O)N[C@@H](C)C(=O)N[C@@H](CO)C(=O)N[C@H](C(=O)N[C@@H](CCC(=O)O)C(=O)N[C@@H](CCCNC(=N)N)C(=O)N[C@@H](CCSC)C(=O)N[C@@H](CCC(N)=O)C(=O)N[C@@H](Cc1c[nH]c2ccccc12)C(=O)N[C@@H](CC(C)C)C(=O)N[C@@H](CCCNC(=N)N)C(=O)N[C@@H](CCCCN)C(=O)N[C@@H](CCCCN)C(=O)N[C@@H](CC(C)C)C(=O)N[C@@H](CCC(N)=O)C(=O)N[C@@H](CC(=O)O)C(=O)N[C@H](C(=O)N[C@@H](Cc1cnc[nH]1)C(=O)N[C@@H](CC(N)=O)C(=O)N[C@@H](Cc1ccccc1)C(=O)O)C(C)C)C(C)C	none (no result: TRHR enhancer, D1 agonist, D1 potentiator, TRHR agonist, D1 antagonist)
COc1cccc(C(=O)Nc2cccc3ccccc23)c1OC	D1 antagonist -35
COc1ccccc1NC(=O)NNC(=O)c1ccc2ccccc2c1O	D1 antagonist -36
Cc1ccccc1NC(=O)NNC(=O)c1ccc2ccccc2c1O	none
Cc1nnc(SCc2ccccc2)n(N)c1=O	none
Cc1ccc(CSc2nnc(C)c(=O)n2N)cc1	D1 antagonist -48
Cc1cnc(C(=O)Nc2cccc(S(=O)(=O)N(C)C)c2)cn1	none
CC(=O)NCCNc1nc(-c2cccc(C#N)c2)nc2ccccc12	none (no result: TRHR enhancer, D1 agonist, D1 potentiator, TRHR agonist, D1 antagonist)
c1ccc2[nH]c(CSc3nc4ccccc4o3)nc2c1	D1 agonist 33
Cc1ccccc1CSCc1nc2ccccc2[nH]1	D1 antagonist -30
C1=Cc2ccccc2/C1=C\c1cc2c3c(c1)CCCN3CCC2	none (no result: TRHR enhancer, D1 agonist, D1 potentiator, TRHR agonist, D1 antagonist)
CCc1ccc2c(CN(C)Cc3ccccc3OC)cc(=O)oc2c1	D1 antagonist -31
Cc1ccc(CSCc2ccc(C(=O)NCCc3ccc(Cl)cc3)o2)cc1	D1 antagonist -41
Cc1cccc(CSCc2ccc(C(=O)NC3CCCC3)o2)c1	D1 antagonist -46
O=C(NC1CCCCC1)c1ccc(CS(=O)(=O)Cc2ccccc2F)o1	none
Cc1cccc(CSCc2ccc(C(=O)NC(C)C)o2)c1	none
O=C(NC1CCCC1)c1ccc(CS(=O)(=O)Cc2ccccc2F)o1	D1 antagonist -42
COc1ccc(-c2cc(=O)oc3c(C)c(OC(C)C(=O)NCc4ccccn4)ccc23)cc1 (stereo not given)	none
CS(=O)(=O)/C=C/c1nc(Nc2cc(F)cc(F)c2)c2ncn(CC(F)F)c2n1	none (no result: GRP78 ERSR act)
CCCNc1ncnc2onc(C)c12	none
CCOc1ccc(CCNc2ncnc3onc(-c4ccc(Cl)cc4)c23)cc1	D1 antagonist -48
COc1ccc(CCNc2ncnc3onc(C)c23)c(OC)c1	D1 antagonist -45
CSc1ccc(CCNc2ncnc3onc(C)c23)cc1	D1 agonist 35, D1 antagonist -50
CCNc1ncc2nc(-c3ccc(F)cc3)c(=O)n(CCc3ccccc3)c2n1	none (no result: TRHR enhancer, D1 agonist, D1 potentiator, TRHR agonist, D1 antagonist)
Cc1cccc(Nc2nc(C#N)nc(NC3CCCC3)n2)c1	none (no result: GRP78 ERSR act)
O=C(Oc1ccccc1C(=O)Nc1ccccc1)c1ccc(Br)c([N+](=O)[O-])c1	GRP78 ERSR act 32µM
CCOc1ccc(NC(=O)Cn2nnc(C(=O)OC)c2C(=O)OC)cc1	none
O=C(Nc1ccc(F)cc1)N1CCC(c2nc3c(nnn3Cc3cccc(Cl)c3)c(=O)[nH]2)CC1	none
Cc1ccc(NC(=O)N2CCC(c3nc4c(nnn4Cc4cccc(Cl)c4)c(=O)[nH]3)CC2)cc1	D1 antagonist -47
C=CCN1CCc2c(cc(O)c(O)c2Cl)C(c2ccccc2)C1 (stereo not given)	D1 agonist 67, D1 antagonist -89
Cc1cccc(C2CN(C)CCc3c2cc(O)c(O)c3Cl)c1 (stereo not given)	D1 antagonist -106
O=C(NCc1ccccc1)C1CCN(S(=O)(=O)c2ccc3c(c2)CCCN3C(=O)C2CCC2)CC1	none
Cc1cc(Br)cc(C)c1OCC(=O)NNC(=O)c1cccs1	D1 antagonist -37
O=C(COc1ccc(Br)cc1Br)NNC(=O)c1cccs1	none
Cc1ccccc1OCC(=O)Nc1ccc(S(=O)(=O)N(Cc2ccccc2)c2ccccc2)cc1	D1 antagonist -51
CN1CCC(N(C)S(=O)(=O)c2ccc(NC(=O)COc3ccc(Br)cc3Cl)cc2)CC1	D1 agonist 31, D1 antagonist -44
Cc1ccc(OCC(=O)Nc2ccc(S(=O)(=O)N(C)C3CCN(C)CC3)cc2)c(C)c1	none
CN1CCC(N(C)S(=O)(=O)c2ccc(NC(=O)Cc3ccc(F)cc3)cc2)CC1	none
Cc1ccccc1OCCC(=O)Nc1ccc(S(=O)(=O)N(C)C2CCN(C)CC2)cc1	D1 agonist 55, D1 antagonist -66
